Measurements as given in PubChem BioAssay (NCI).
Compounds without any hit were thinned out: in the full panel of roughly 79,000, 15% have a hit. Rule as the data show it: active = growth inhibition above about 70%; inactive = the rest.

Key:
[1] = NCI Yeast Anticancer Drug Screen. Data for the rad50 strain (AID 155);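 also: 0% = growth of vehicle-only cultures of the same strain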; conditions: S. cerevisiae rad50 strain growth inhibition; at 50.0 µM; hits give high values
Outline: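 A DNA repair-deficient yeast mutant serves as the test organism; compound-induced growth inhibition is calculated against vehicle-treated cells.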

[2] = NCI Yeast Anticancer Drug Screen. Data for the mec2-1 strain (AID 157); conditions: S. cerevisiae mec2-1 strain, at 50.0 µM, hits give high values
Outline: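 Cells of the genetically defined mec2-1 yeast strain are incubated with test compound. Inhibition of growth is calculated against vehicle-treated controls.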

[3] = NCI Yeast Anticancer Drug Screen. Data for the sgs1 mgt1 strain (AID 161);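 also: 0% = growth of cultures given vehicle only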; conditions: S. cerevisiae sgs1 mgt1 strain, at 50.0 µM, hits give high values
Outline: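 Inhibition of yeast growth, normalised to vehicle-treated controls, is reported for a strain bearing genetic alterations in DNA damage repair.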

[4] = NCI Yeast Anticancer Drug Screen. Data for the cln2 rad14 strain (AID 165);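 also: 0% = growth equal to vehicle treated cultures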; conditions: S. cerevisiae cln2 rad14 strain, at 50.0 µM, hits give high values
Outline: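 The screen exposed genetically defined yeast (cln2 rad14) to test compounds and scored growth inhibition relative to vehicle-treated controls.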

[5] = NCI Yeast Anticancer Drug Screen. Data for the bub3 strain (AID 167); conditions: S. cerevisiae bub3 mutant strain, at 50.0 µM, hits give high values
Outline: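 Inhibition values come from growth of compound-treated mutant yeast normalised to vehicle-treated controls.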

[6] = NCI Yeast Anticancer Drug Screen. Data for the mlh1 rad18 strain (AID 175); conditions: S. cerevisiae mlh1 rad18 strain growth inhibition; at 50.0 µM; hits give high values
Outline: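 Compound-treated yeast growth, normalised to vehicle controls. Strain bears defined DNA repair mutations.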

Measured: growth inhibition

C#CC1(c2ccccc2)OCCO1
inactive: [1] 21.9% | [2] 17.4% | [3] 16.3% | [4] 4.55% | [5] -13.2% | [6] 27.4%

C[n+]1ccsn1
inactive: [1] -0.7% | [2] 3.05% | [3] -4.7% | [4] 37% | [5] -19.4% | [6] -10.4%

O=C1C=C(C2=CC(=O)C(=O)c3ccccc32)c2ccccc2C1=O
inactive: [1] 27.5% | [2] 9.45% | [3] 6.55% | [4] -5% | [5] 53.1% | [6] 35.2%

COC(=O)C1c2ccc(C)cc2-c2cc(C)ccc21
inactive: [1] 16.5% | [2] -36.9% | [3] 8.55% | [4] 17.4% | [5] 26.4% | [6] 32.6%

CCOC(=O)c1c(O)c(Cc2ccccc2)c(=O)n2c1[nH]c1cc(C)c(C)cc12
inactive: [1] 26.6% | [2] 26.2% | [3] 12.2% | [4] 15.5% | [5] -0.95% | [6] -1%

CC(CC[C@@]1(C)C(=O)CCC2O[C@]21C)[C@H]1C[C@@H](c2ccoc2)OC1=O (stereo partly specified)
inactive: [1] 9.05% | [2] -31.8% | [3] -5.4% | [4] -15.8% | [5] -4.8% | [6] -70.9%

O=C(CCCCCCCCC(=O)NCC1(c2ccccc2)CCNCC1)NCC1(c2ccccc2)CCNCC1
inactive: [1] -27.5% | [2] -23.6% | [3] -15.2% | [4] -3.25% | [5] -23.9% | [6] -11.2%

O=C(O)C#Cc1cccnc1
inactive: [1] -10.9% | [2] -14% | [3] 0.75% | [4] 6% | [5] -3.4% | [6] -16.9%

N#CC1=C(N2CCCC2)NC(=O)CC1=O
inactive: [1] 0% | [2] -4.4% | [3] -0.6% | [4] 35.6% | [5] 7.2% | [6] 1.4%

COC(=O)c1ncn(C(C(=O)OC)C(=O)OC)c1O
inactive: [1] -5.6% | [2] -6.75% | [3] -4.75% | [4] -14.4% | [5] -5.1% | [6] -10.8%

Cc1ccc(S(=O)(=O)NNCCC#N)cc1
inactive: [1] -5% | [2] 6.05% | [3] -4.35% | [4] -0.15% | [5] -4.9% | [6] 7.75%

CC1(c2cccc[n+]2Cc2ccccc2S(=O)(=O)[O-])OCCO1
inactive: [1] 5.5% | [2] -3.6% | [3] -8.95% | [4] 0.3% | [5] -3.95% | [6] -21.6%

c1ccc2c3c([nH]c2c1)C1(CCCCC1)c1c([nH]c2ccccc12)C31CCCCC1
inactive: [1] -19.6% | [2] 2.2% | [3] -8.9% | [4] 9.9% | [5] -20.4% | [6] -10.9%

[O-]c1c2c(nn1-c1ccc(Cl)cc1)c1ccccc1c[n+]2Cc1ccccc1
inactive: [1] -6.1% | [2] -20.6% | [3] -11.2% | [4] -2.5% | [5] 11.4% | [6] -16.2%

COP(=O)(OC)/C(=C\c1cn(C(c2ccccc2)(c2ccccc2)c2ccccc2)cn1)NC(C)=O
inactive: [1] -9.65% | [2] -32% | [3] -11.4% | [4] -22.1% | [5] -19.1% | [6] -10.2%

COC1C=CC2OC(c3ccccc3)OCC2O1 (stereo unspecified)
inactive: [1] -16.2% | [2] 9.1% | [3] -9.6% | [4] -35% | [5] 10% | [6] -1.65%

O=C(NN=C1CCCCC1)c1ccccc1
inactive: [1] -6% | [2] -10.1% | [3] -9.9% | [4] -25.8% | [5] -17.4% | [6] 0.2%

Nc1ccc(N=Nc2ccc(N)cc2)cc1
inactive: [1] 12.7% | [2] 6.5% | [3] -13.7% | [4] -8.9% | [5] 11.2% | [6] 2.5%

CC(C)OC(=O)C1CCC(=O)N1 (stereo unspecified)
inactive: [1] 12.1% | [2] -6.25% | [3] -7.4% | [4] -84.1% | [5] 19% | [6] -20.4%

CCc1cccc(CC)c1NC(=S)NC(=O)c1ccc(Br)cc1
inactive: [1] -5.3% | [2] -1.25% | [3] -7.9% | [4] 8.3% | [5] -9.5% | [6] -9.75%

CC1=C(CCC#N)C(=O)C(CCC#N)C(C)(C)C1 (stereo unspecified)
inactive: [1] 0.15% | [2] -8.65% | [3] -16.6% | [4] -29.6% | [5] -2.75% | [6] -7.9%
